According to PubChem BioAssay (NCI):
This is part of a sample that, as a whole, favours compounds with a hit. Of some 83,000 tested, about 20% had one in any assay.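 Growth was measured after 48 h exposure to one concentration of compound in 96-well plates. Values under 10 count as active.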 Unmarked numbers belong to inactive results. Active and inactive are the calls of the source.

Legend:
Experiment in all cases: NCI-60 one-dose screen, 48 h (100 = growth as untreated, 0 = no growth, -100 = all killed)
NCI-H23 lung = conditions: 10 µM unless noted
NCI-H226 lung = conditions: 10 µM unless noted
NCI-H322M lung = conditions: 10 µM unless noted
HOP-62 NSCLC = conditions: 10 µM unless noted
NCI-H460 lung = conditions: 10 µM unless noted
HOP-92 NSCLC = conditions: 10 µM unless noted
NCI-H522 lung = conditions: 10 µM unless noted
A549/ATCC NSCLC = conditions: 10 µM unless noted
786-0 renal = conditions: 10 µM unless noted
COLO 205 colon = conditions: 10 µM unless noted
DU-145 prostate = conditions: 10 µM unless noted
K-562 leukemia = conditions: 10 µM unless noted
MALME-3M melanoma = conditions: 10 µM unless noted
MDA-MB-231 breast = conditions: 10 µM unless noted
SF-268 CNS = conditions: 10 µM unless noted
SF-295 CNS = conditions: 10 µM unless noted
SF-539 CNS = conditions: 10 µM unless noted
UACC-257 melanoma = conditions: 10 µM
M14 melanoma = conditions: 10 µM unless noted
RXF 393 renal = conditions: 10 µM unless noted

Row | Compound | growth (NCI-H23 lung) | growth (NCI-H226 lung) | growth (NCI-H322M lung) | growth (HOP-62 NSCLC) | growth (NCI-H460 lung) | growth (HOP-92 NSCLC) | growth (NCI-H522 lung) | growth (A549/ATCC NSCLC) | growth (786-0 renal) | growth (COLO 205 colon) | growth (DU-145 prostate) | growth (K-562 leukemia) | growth (MALME-3M melanoma) | growth (MDA-MB-231 breast) | growth (SF-268 CNS) | growth (SF-295 CNS) | growth (SF-539 CNS) | growth (UACC-257 melanoma) | growth (M14 melanoma) | growth (RXF 393 renal)
1 | COc1cccc(NC(=O)Cn2cc3c(=O)oc4ccccc4c3n2)c1 | 102% | 104% | 98.9% | 116% | 101% | 93.8% | 83.1% | 105% | 98.4% | 101% | 103% | 103% | 103% | 96.6% | 103% | 97.2% | 102% | 101% | 101% | 
2 | O=c1oc2cc(OS(=O)(=O)c3ccc(F)cc3)ccc2c2c1CCCCC2 | 66.1% | 55.1% | 90.4% | 96.4% | 65.5% | 60% | 49.8% | 55.9% | 76.2% | 24.4% | 78.7% | 31.6% | 83.5% | 90.5% | 86.8% | 63.4% | 78.6% | 62.1% | 69.4% | 
3 | COc1ccc(C2CC(c3cccs3)=NN2c2ccc(S(=O)(=O)NC(=O)Nc3ccc(C)cc3)cc2)cc1 (configuration not stated) | 98.5% | 110% | 104% | 76.9% | 103% | 84.9% | 91.5% | 102% | 104% | -54.6% (active) | 102% | 114% | 40.6% | 117% | 95.6% | 100% | 98.3% | 40.9% | 58.4% | 
4 | O=c1[nH]c(-c2cn(-c3ccc(Cl)cc3)nn2)nc2ccccc12 | 77.6% | 65.5% | 52.4% | 52.5% | 74.7% | 62.9% | 67.8% | 61.2% | 31.9% | 99.2% | 94.6% | 96.6% | 59% | 74.9% | 77.9% | 83.6% | 48.2% | 77.9% | 91.4% | 
5 | NC(=O)c1c(NC(=O)c2ccc3c(c2)OCO3)sc2c1CCC(=O)C2 | -12.6% (active) | -5.74% (active) | 14.8% | 14.9% | 3.04% (active) | -21% (active) | -58.9% (active) | -9.76% (active) | 12.2% | -42.2% (active) | 40% | 1.31% (active) | -44% (active) | -20.5% (active) | 21.5% | -4.12% (active) | -55.5% (active) |  | 16.7% | 
6 | CCN1C(=S)N(CC)C2Nn3c(s/c(=C4\C(=O)N(C)c5ccccc54)c3=O)=NC21 (configuration not stated) | 44.9% | 88.6% | 73.1% | 52.3% | 29% | 76.1% | 32.3% | 50.3% | 56.2% | 30.8% | 34.6% | 12.8% | 51% | 42.1% | 53.5% | 47.4% | 6.07% (active) |  | 70.2% | 
7 | c1ccc(CCn2nnc3c(Nc4ccc(N5CCOCC5)cc4)ncnc32)cc1 | 102% | 90.2% | 106% | 91.1% | 89% | -2.53% (active) | 80.2% | 74.1% | 87.1% | 90.1% | 105% | 27.1% | 69.2% | 78.4% | 107% | 94.1% | 82.2% | 68.6% | 44% | 
8 | CC(=O)Nc1nc(C(=O)N2N=C(C)/C(=C/c3ccc(Cl)cc3)C2=O)cs1 | 102% | 106% | 99% | 97% | 105% | 95.7% | 44.7% | 103% | 100% | 104% | 103% | 106% | 93.1% | 110% | 96.2% | 98.2% | 107% | 94% | 96.7% | 
9 | COc1ccc(-c2nnc(COc3ccc(NS(=O)(=O)c4ccc(OC)cc4)cc3F)o2)cc1 | 56.6% | 57.9% | 83.6% | 93.9% | 77.8% | 70.9% | 49.2% | 62.8% | 74.8% | 70.6% | 80.8% | 55.8% | 78.6% | 82.7% | 84.6% | 67.8% | 80.5% | 74.9% | 78.2% | 
10 | COc1ccc(NC(=O)/N=c2\oc3c(OC)cccc3cc2-c2cc3ccccc3[nH]2)cc1 | 53.2% | 67.7% | 74% | 22.6% | 49.4% | -9.99% (active) | 76.3% | 55.7% | 10.7% | 97.8% | 69.3% | 86.3% | 57.3% | 36.3% | 70% | 52.1% | 35.3% |  | 93.5% | 
11 | CCC(c1ccc(OC)cc1)C(CC)c1ccc(O)c(CN2CCCC2)c1 (configuration not stated) | 9.32% (active) | 31.7% | 14.4% | 30.9% | -47.2% (active) | -34.7% (active) | 22.8% | 33.1% | 4.61% (active) | -85% (active) | 43.3% | -32.1% (active) | -56.1% (active) |  | 21.2% | -51.2% (active) | -18.9% (active) |  |  | -31.1% (active)
12 | Nc1nc(Cl)c2c(ncn2Cc2ccc(CCl)cc2)n1 | 94% | 94.5% | 94.9% | 120% | 93.8% | 54.9% | 76.1% | 83.4% | 103% | 106% | 86.5% | 117% | 94.6% | 88.2% | 91.1% | 52.8% | 82.5% |  | 97.2% | 
